Data: ChEMBL document CHEMBL3988442, “University of Dundee, Small-Polar-MMV Screening Library” (2021)
Screen size: about 48,000 compounds; about 13,000 (27%) showed an effect of 50% or more. The list shows a part of the results.

These molecules were tested on Wolbachia pipientis (assay: Anti-Wolbachia Cell-Based Screen). Conditions: 5 µM.
Format: functional
Parameters: scale not given: in the data most compounds retested in dose-response had high values

SMILES | Percent Effect
CC(C)N1CCCC(CNC(=O)Cc2csc(-c3cccnc3)n2)C1 (stereo unspecified) | 3.537%
C/C=C(\C)CN1C[C@@H](NC(=O)c2ccc(O)c(Cl)c2)C[C@H]1C(=O)NCC | -9.176%
Cc1ccc(CS(=O)(=O)NCc2ccco2)cc1 | 3.7%
COc1ccc(CN(C)C(=O)NC(C)c2nncn2C)cc1F (stereo unspecified) | -30.44%
CCOCc1nc2c(c(NC(CC)c3cccnc3)n1)CCNCC2 (stereo unspecified) | 11.04%
Cn1ccnc1SCc1nc(C(C)(C)NC(=O)OC(C)(C)C)no1 | 4.931%
Cc1ccc(-c2cn[nH]c2C2CCCN(c3ccnc(C)n3)C2)cc1 (stereo unspecified) | -2.431%
CCc1nc2n(n1)CC(NCc1noc(-c3ccccc3)n1)CC2 (stereo unspecified) | -10.54%
CN(C)C(=O)COC1COC2(CCN(CC3CC3)CC2)C1.O=C(O)C(F)(F)F (stereo unspecified) | -29.66%
COCCC(=O)N1CCC2(CCN(Cc3cccc(F)c3)CC2)C1.O=C(O)C(F)(F)F | -14.27%
CC(=O)N1Cc2ccccc2OC2(CCN(C(=O)C3CCOC3)CC2)C1 (stereo unspecified) | 188.7%
COCCN1CCCC2(CCN(c3nccnc3N(C)C)C2)C1=O (stereo unspecified) | -5.787%
Cc1cccc(-c2nc(CN3CCc4cnc(C)nc4C3)no2)c1 | 0.7919%
Cc1cc(NC(=O)C(C)N2CCN(c3nc(C)cs3)CC2)on1 (stereo unspecified) | 1.656%
COCCN1CCOCC12CCN(c1cnccn1)CC2.O=C(O)C(F)(F)F | 110.8%
COc1cc(CNCC2CNc3ccnn3C2)ccn1 (stereo unspecified) | 104.7%
CCC1=N[C@@]2(CC[C@@H]3CN(C(=O)NCC(C)C)C[C@@H]32)C(=O)N1CC1CC1 | 11.23%
CCOCC1CN(C(=O)N2CCCC2)Cc2cnn(C)c21 (stereo unspecified) | 85.37%
Cc1nc2ncnn2c(C)c1CCC(=O)Nc1cccn(C)c1=O | 1.385%
Cn1cc(CNC2CCOCC2)c(-c2cc3ccccc3o2)n1 | 2.257%
O=C(NCc1cccc(F)c1)NC1CCCN(c2ncccn2)C1 (stereo unspecified) | 12.98%
CCC(=O)Nc1ccc2c(c1)C1(CCOCC1)CN2CCOC.O=C(O)C(F)(F)F | 101.5%
O=C(Nc1cccnc1)Nc1cccc(CN2CCC(O)CC2)c1 | -1.395%
CCOC(=O)c1sc2ccsc2c1CNC(=O)CC | 11.82%
CCN(CC)C(=O)CN1CCC2(C=Cc3cc(Cl)c(C)cc3O2)CC1 | 113.1%
CCn1cnnc1CNC(=O)N1CCOC(c2ccc(F)cc2)C1 (stereo unspecified) | -19.34%

SMILES | Percent Effect
CC(C)OCC(=O)N1CCC(c2ncncc2-c2ccnc(N)c2)C1 (stereo unspecified) | 123.4%
Cc1ncnc(NCC(C)N(C)c2ccccc2)c1C (stereo unspecified) | -9.709%
CC(SCC(=O)NC(N)=O)c1ccccc1F (stereo unspecified) | -3.716%
CCN(Cc1cccc(F)c1)S(=O)(=O)N1CCOCC1 | -36.14%
Cc1cc(C)n2nc(C(=O)N3CCCC4(CNC(=O)O4)C3)cc2n1 (stereo unspecified) | 1.638%
CNS(=O)(=O)C1CCN(c2cc(C(C)C)nc(C(C)C)n2)C1 (stereo unspecified) | 80.93%
CN(C)Cc1ccc(C(=O)N2CCCC(n3cccn3)C2)cc1 (stereo unspecified) | 13.31%
CCCN1CCc2nc(N3CCOCC3)nc(NC(C)C)c2C1 | -9.413%
CC(C)Nc1nc(-c2ccccc2)nc2c1CCN(C(=O)CC#N)CC2 | 98.77%
NC(=O)c1ccc(OCC(=O)N2CCCC(n3cccn3)C2)cc1 (stereo unspecified) | -3.222%
COc1cccc(-c2noc(-c3ccc(NCCCO)nc3)n2)c1OC | 11.35%
CCN1CCC2(C1)CN(S(=O)(=O)c1cn(C)cn1)C2.O=C(O)C(F)(F)F.O=C(O)C(F)(F)F | 110.7%
COc1ccc(C(C)Nc2ncc(C(N)=O)cc2Cl)c(OC)c1 (stereo unspecified) | 7.521%
CC(C)OC[C@H]1CCC[C@]12CN(S(=O)(=O)C1CC1)CCO2 | -22.82%
CCc1nc(NS(=O)(=O)c2cc(C)c(F)cc2Cl)no1 | -1.735%
CCn1ncc(NC(=O)c2cc(C3CC3)nc3c2c(C)nn3C)c1C | 0.1323%
CCOC(=O)[C@]12CCCN(Cc3nccs3)C[C@H]1CN(C(C)C)C2.O=C(O)C(F)(F)F.O=C(O)C(F)(F)F | -10.51%
CCCN1CCN(Cc2nc3ccccc3[nH]2)[C@H]2CS(=O)(=O)C[C@H]21 | -8.969%
O=S(=O)(CCC1CCCO1)NCc1ncc(-c2ccccc2)o1 (stereo unspecified) | -10.29%
O=C(NCc1ccc(-n2cncn2)nc1)c1cnccn1 | 91.78%
CC(C)c1nn(C)c(Cl)c1CNCC(=O)N1CCN(C)CC1.Cl | 99.42%
CN1CCOC[C@H]1c1nc(-c2ccncc2)c[nH]1 | -4.576%
Cn1nc(CN2CCCC2)c2c1CN(CC1CC1)CC2.O=C(O)C(F)(F)F.O=C(O)C(F)(F)F | 104.5%
Cc1cc(C(=O)N2CCN(c3ccncc3Cl)CC2)n(C)n1 | 77.84%
COc1ccc(OCCCNC(=O)NCc2csc(C)n2)cc1 | -1.518%
CCOC1COC2(CCN(CC3CC3)CC2)C1.O=C(O)C(F)(F)F (stereo unspecified) | 97.53%

SMILES | Percent Effect
O=C(c1cccnc1-n1cncn1)N1CCN(C2CCCC2)CC1 | 9.271%
O=C(NCCCn1cccn1)C1(c2ccc(Br)cc2)CC1 | -2.807%
CCCc1nc(C(=O)N2CCn3nc(C(=O)OC)cc3C2)cs1 | 111.4%
CCOC(=O)[C@]12CCCN(Cc3cccs3)C[C@H]1CN(C(C)C)C2.O=C(O)C(F)(F)F.O=C(O)C(F)(F)F | 108.6%
CN1CC(c2ccccc2)CC12CCN(C(=O)c1cncc(Cl)c1)CC2 (stereo unspecified) | 1.146%
CN(C)CCO[C@H]1CN(CC2CC2)[C@@H]2CCCO[C@H]12.O=C(O)C(F)(F)F.O=C(O)C(F)(F)F | 109%
COc1cc(C)cc(C(C(=O)O)N2CCN(C3CCCC3)CC2)c1OC (stereo unspecified) | -14.27%
CN1[C@@H](c2ccccc2)[C@@H](C(=O)NCc2ccccn2)C[C@@]1(C)C(=O)O | 4.83%
CN(C)CCCNC(=O)c1ccnc(OCc2ccccc2)c1 | -11.72%
Cc1cc(=O)[nH]c(NCCNC(=O)CN2CCCCCC2)n1 | 0.3352%
CN1CCOC(CNC(=O)Cc2coc(-c3ccccc3)n2)C1 (stereo unspecified) | 107.6%
Cn1cc(CN2CCCC(CCc3ccc(F)cc3)C2)cn1 (stereo unspecified) | 5.496%
O=c1n(CC2COCCO2)nc(CC2CCNCC2)n1-c1ccccc1 (stereo unspecified) | 28.69%
COc1cc2c(cc1OC)S(=O)(=O)N(Cc1cnn(C)c1)C2=O | -5.179%
O=C(NCC(O)(c1cccs1)C1CC1)NC1CCCCC1 (stereo unspecified) | 9.559%
Cc1cc(-n2cccn2)ccc1CN1CCC(O)(CN2CCCCC2)C1 (stereo unspecified) | -16.49%
O=C(CCCc1ncc(-c2ccccc2)o1)N1CCN(CCO)CC1 | -1.483%
CCN(CC)CC[C@H]1CN(C(=O)C2CCC2)CC[C@H]1CC(=O)O | -6.679%
CCOC(=O)C1CCCCN1Cc1c[nH]nc1-c1ccc(F)cc1F (stereo unspecified) | -25.87%
Cc1cnc(-c2nc(O)c3c(n2)CN(C(=O)C2CCCC2)CC3)cn1 | 133.6%
CCc1nccn1C1CCCN(C(=O)c2ccnc(C)n2)C1 (stereo unspecified) | 1.971%
Cc1ccc(N(C)C2CCN(C(=O)CCc3ccco3)CC2)nn1 | -5.46%
COc1ccc(-c2cc(-c3nc(CN4CCN(C)CC4)no3)[nH]n2)cc1 | -0.5802%
CS(=O)(=O)N1CCC2(CC1)CN(CC1CC1)CC21CCNC1=O.O=C(O)C(F)(F)F (stereo unspecified) | -40.94%
CSCCCN1C(=O)CC[C@H]2CN(Cc3ncc[nH]3)CC[C@H]21 | -3.327%
CN(Cc1ccco1)C[C@H]1OC[C@@H]2CCN(Cc3nccs3)C[C@@H]21 | -15.41%

SMILES | Percent Effect
NC(=O)C(NC(=O)c1ccc(NC2CC2)nc1)c1ccccc1 (stereo unspecified) | 15.13%
C[C@@H]1C[C@H]2CN(C(=O)C3=CCCCC3)C[C@H]2O1 | 0.662%
Cc1nc(O)cc(C2CCN(Cc3cccc(F)c3F)C2)n1.O=C(O)CC(O)(CC(=O)O)C(=O)O (stereo unspecified) | -5.944%
NCc1csc(CCc2ccccc2)n1 | -7.942%
CC(C)c1cnc(CN(C)C2CCN(CCc3ccncc3)C2)o1 (stereo unspecified) | -3.327%
O=C(c1ccc(=O)[nH]c1)N1CCCC2(C=Cc3ccccc3O2)CC1 (stereo unspecified) | -7.084%
NC(=O)c1cccc2nc([C@H]3CCN(Cc4ccccn4)C3)[nH]c12 | -3.203%
C[S+]([O-])CCCNC(=O)c1cc(Br)c2c(c1)OCCO2 (stereo unspecified) | -5.642%
CCNc1nc(C)c(C(=O)N(C)Cc2noc(C)n2)s1 | -18.27%
CC(C)CN1C(=O)CO[C@@H]2CN(C(=O)N3CCOCC3)C[C@H]21 | -11.7%
CCN1CCOCC12CCN(C(=O)C1CCC1)CC2.O=C(O)C(F)(F)F | 107.9%
Cc1cnn(CC2CCCN2C(=O)Cc2cn3ccsc3n2)c1 (stereo unspecified) | 12.98%
COc1ccc(CNc2ncc(-c3cc(C)no3)c(C(C)C)n2)cc1 | 97.64%
Cc1ccc2oc(CN3CCn4nc(CCC(=O)O)cc4C3)c(C)c2c1 | 5.001%
COc1ccc(CCC2CCCN(C(=O)c3cnc(N)nc3C)C2)cc1 (stereo unspecified) | 107.8%
COCCNC(=O)N1CCC(NC(C)C)CC1 | 8.533%
CC(C)c1cc(C(=O)NCC2CCCN(c3ncccn3)C2)n(C)n1 (stereo unspecified) | 135%
O=c1n(CCSCc2ccccc2Br)nc2ccccn12 | -15.86%
CN(C)CC(=O)N1CCC2(CC1)COCCN(Cc1ccncc1)C2 | -9.31%
COc1c(CNCc2ccccc2CO)c(C)nn1C | -3.857%
O=C(NCc1ccc(-n2cncn2)nc1)c1ccoc1 | 0.1706%
CNC(=O)[C@@H]1C[C@@H](N)CN1C(=O)CCSCc1ccccc1 | -2.753%
CS(=O)(=O)NCC1CCCCN1Cc1cccc(C#N)c1 (stereo unspecified) | 20.87%
